PubChem BioAssay (Tox21)
Results filed as inconclusive are left out. Active and inactive are the calls of the source. Calls come from the whole dose curve; as a rule, active = well fitted cell-killing curve with a large enough effect in the repeat runs; inconclusive = weak or mixed curves, or effect the other way; inactive = flat fitted curve, though single readings scatter.

experiment: qHTS RealTime-Glo MT Cell Viability Assay in HEK293 cells - 0 hour (AID 1224880); conditions: RealTime-Glo luminescence; series mostly up to 76.8 µM; activity change, negative = cytotoxicity: at the top concentration; note: top concentration of the series differs between compounds; nearly all actives have a fitted effect of over 45% in size
Text: U.S. Tox21 Program National Center for Advancing Translational Sciences [NCATS] NIH Chemical Genomics Center [NCGC] U.S. Environmental Protection Agency [EPA] National Institutes of Environmental Health Sciences [NIEHS] National Toxicology Program [NTP] U.S. Food and Drug Administration [FDA] Tox21 Assay Overview: Measure of cell viability is critical in the cell-base assay. Analysis of cell viability is necessary for the characterization of cell responses to cytotoxic drugs and environmental stress. A RealTime-Glo MT Cell Viability Assay to monitor cell viability in real time of continues cell culture during 40 hours of compound treatment was used to screen Tox21 10K library compounds in Hek293 cells. The RealTime-Glo MT Cell Viability Assay is a nonlytic, homogeneous, bioluminescent method to measure cell viability in real time using a simple, plate-based method. The assay involves adding NanoLuc luciferase and a cell-permeant prosubstrate to cells in culture. Viable cells reduce the proprietary prosubstrate to generate a substrate for NanoLuc luciferase. This substrate diffuses from cells into the surrounding culture medium, where it is rapidly used by the NanoLuc Enzyme to produce a luminescent signal. The signal correlates with the number of viable cells, making the assay well suited for cytotoxicity studies.
Tox21 Assay Protocol Summary: The mixture of Hek293 cell suspension and reagents were dispensed at 600cells/6 ul/well in 1536-well tissue culture treated black solid bottom plates using a Multidrop dispenser. After the assay plates were incubated at a 37 C/5% CO2 incubator for 5 hours, 23 nL of compounds dissolved in DMSO, positive and negative controls was transferred to the assay plate by a pintool work station. The plates were incubated at 37 C for 40 hours. The luminescence intensity were measured at 0h, 8h, 16h, 24h, 32h and 40h time points using ViewLux plate reader during compound treatment.
% is set by controls: 0 for no effect and ±100 for the full control effect.

Structure (SMILES) | activity change, negative = cytotoxicity | Potency
c1cnccn1 | 1.62% (inactive) | 
O=C1CCc2cc(OCCCCc3nnnn3C3CCCCC3)ccc2N1 | -4.22% [at 35.3 µM] (inactive) | 
CC1(C)CCC[C@]2(C)[C@H]3CCO[C@]3(C)CC[C@@H]12 | 5.21% (inactive) | 
OC12N=C(c3ccccc3)SC1Cc1cc(Cl)ccc12 (stereo not given) | 13.2% (inactive) | 
COc1cc2nc(N3CCN(C(=O)c4ccco4)CC3)nc(N)c2cc1OC | 4.25% [at 15.8 µM] (inactive) | 
C=CC(=O)OCCOC(=O)C=C | -5.51% (inactive) | 
CCC(C)[O-].CCC(C)[O-].CCOC(=O)/C=C(/C)[O-].[Al+3] | 5.19% (inactive) | 
CCCC1CCC(=O)CC1 | 5.95% (inactive) | 
C=CCCC(=O)/C=C/C1C(C)=CCCC1(C)C (stereo not given) | -7.69% (inactive) | 
C#C[C@]1(O)CC[C@H]2[C@@H]3[C@H](C)CC4=C(CCC(=O)C4)[C@H]3CC[C@@]21C | -4.74% [at 35.3 µM] (inactive) | 
O=S(=O)(O)c1ccc(Nc2nc(Nc3ccc(/C=C/c4ccc(Nc5nc(Nc6ccc(S(=O)(=O)O)cc6)nc(N(CCO)CCO)n5)cc4S(=O)(=O)O)c(S(=O)(=O)O)c3)nc(N(CCO)CCO)n2)cc1 | -5.84% [at 35.3 µM] (inactive) | 
Nc1nc2c(ncn2COCCO)c(=O)[nH]1 | -0.5% [at 35.3 µM] (inactive) | 
Cc1c(F)c(N2CCNC(C)C2)cc2c1c(=O)c(C(=O)O)cn2C1CC1 (stereo not given) | 0.923% [at 35.3 µM] (inactive) | 
C=C(C)C(=O)OCCCCCCCCCC | 10.7% (inactive) | 
O=C(c1ccc(O)c(O)c1)c1ccc(O)cc1O | -11.4% (inactive) | 
COc1c(C)c2c(c(O)c1C/C=C(\C)CCC(=O)OCCN1CCOCC1)C(=O)OC2 | -3.47% [at 35.3 µM] (inactive) | 
FC(F)(F)c1cccc(Cl)c1 | -2.3% (inactive) | 
Nc1ccc(NCCO)c([N+](=O)[O-])c1 | -15.7% (inactive) | 
O=C1NC(=O)[C@@H]2CC=CC[C@H]12 | -4.05% (inactive) | 
Oc1ccccc1O |  | inactive

Structure (SMILES) | activity change, negative = cytotoxicity | Potency
CN(C)c1ccc(C(=C2C=CC(=[N+](C)C)C=C2)c2ccc(N(C)C)cc2)cc1 |  | inactive
CCc1oc2ccccc2c1C(=O)c1cc(I)c(O)c(I)c1 | -6.59% [at 35.3 µM] (inactive) | 
CC(=O)OCC=C(C)C | -0.94% [at 35.3 µM] (inactive) | 
COc1cccc(OC)c1C(=O)O | 27.3% (inactive) | 
[Cl][Pt-2]([Cl])([Cl])[Cl] | 20.1% (inactive) | 
C=C(CC)C(=O)c1ccc(OCC(=O)O)c(Cl)c1Cl |  | inactive
O=C1CCc2ccc(OCCCCN3CCN(c4cccc(Cl)c4Cl)CC3)cc2N1 | -4.32% [at 35.3 µM] (inactive) | 
CCc1cccc(CC)c1NC(=O)CN(CC(=O)O)CC(=O)O | -3.79% [at 35.3 µM] (inactive) | 
CCC(C)n1ncn(-c2ccc(N3CCN(c4ccc(OC[C@H]5CO[C@](Cn6cncn6)(c6ccc(Cl)cc6Cl)O5)cc4)CC3)cc2)c1=O (stereo not given in full) | -1.77% [at 35.3 µM] (inactive) | 
O=C(O)c1ccc2cc(C(=O)O)ccc2c1 | -3.58% (inactive) | 
CCCCCCCCCCCCOC(=O)c1ccc(O)cc1 | 0.361% (inactive) | 
S=c1nccc[nH]1 | 17.7% (inactive) | 
CCCCCCCCCCCC(=O)OCC(C)OC(=O)CCCCC(=O)O (stereo not given) | -13.3% [at 35.3 µM] (inactive) | 
c1ccc(C(O[C@@H]2CCCN(CCc3ccc4c(c3)OCO4)C2)c2ccccc2)cc1 | -9.75% (inactive) | 
CC(C)(c1cc(Br)c(OCC(Br)CBr)c(Br)c1)c1cc(Br)c(OCC(Br)CBr)c(Br)c1 (stereo not given) | -17.7% [at 35.3 µM] (inactive) | 
OC/C=C/CO | 5.43% (inactive) | 
CCO[Si](OCC)(OCC)OCC | 2.24% (inactive) | 
O=C(O)Cc1ccc2c(c1)C(=O)c1ccccc1CO2 | -19.5% [at 35.3 µM] (inactive) | 
O=c1[nH]c(=O)n([C@H]2C[C@H](O)[C@@H](CO)O2)cc1F | 4.71% [at 35.3 µM] (inactive) | 
C[C@H]1NCc2cc(-c3ccc4c(=O)c(C(=O)O)cn(C5CC5)c4c3OC(F)F)ccc21 | -10.2% [at 15.8 µM] (inactive) | 
